# Assay outcomes (PubChem BioAssay)
# aSyn yeast inh: inhibitors of alpha-synuclein toxicity in yeast. Yeast expressing alpha-synuclein, growth rescue, BacTiter-Glo, 24 h. actives 0.14% (n = 370,000). AID 652106. Potency, µM (top dose mostly 46.1 µM), for the others: top-dose growth rescue (activation), actives largely listed as activators; also: potency is read from the fitted curve at half-maximal effect; % of control where 0% means no effect; nearly all actives have a fitted effect of over 65% in size
#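 Rescue of yeast growth: cells expressing toxic alpha-synuclein, induced in galactose at OD600 0.02, incubated with compound 24 h at 30 C. ATP luminescence quantified growth; inhibitors of toxicity appear as activators.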
# FUS suppressor: FUS proteinopathy suppression in yeast; S. cerevisiae FUS-expressing, growth rescue, OD600, 24 h; Potency, µM (titrated, usually from 76.6 µM), actives largely listed as activators; actives 0.24% (n = 390,000); AID 1347120;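 also: potency is read from the fitted curve at half-maximal effect; plate controls were DMSO vehicle for no effect and reference control for full effect; nearly all actives have a fitted effect of over 55% in size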
#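 Restored growth of FUS-toxic S. cerevisiae, read as 600 nm absorbance after 24 h at 30C in galactose medium (starting OD 0.005). Controls CP55940 and DMSO.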
# TDP43 rescue: inhibitors of TDP-43 toxicity in yeast | TDP-43 expressing yeast growth rescue, BacTiter-Glo, 24 h | Potency, µM (doses to about 46.1 µM), without a hit: top-dose growth rescue (activation), hits mostly activators | actives 1.8% (n = 410,000); also: potency is read from the fitted curve at half-maximal effect; % of control where 0% means no effect; nearly all actives have a fitted effect of over 50% in size
#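 Growth rescue of TDP-43-toxic yeast measured as ATP luminescence (BacTiter-Glo). Cells grown to mid-log in raffinose, induced in galactose at OD600=0.02, exposed to compound 24 hr at 30 deg C.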
# Abeta rescue: restores growth of yeast expressing A-beta42 peptide; yeast expressing A-beta42, growth rescue, OD600, 48 h; response scale: 0% DMSO, 100% iron-clioquinol control; Potency, µM (series often up to 46.1 µM), hits mostly activators; actives 0.063% (n = 410,000); also: potency is read from the fitted curve at half-maximal effect; nearly all actives have a fitted effect of over 55% in size
#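 Yeast A-beta toxicity model in growth medium with pinned compounds, 48 h at 30 C; growth read as absorbance at 600 nm. Normalized to FeCl3/clioquinol equimolar mix (positive) and DMSO (negative).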
# Mm-Cpn inhibitor: blocks the Methanococcus maripaludis chaperonin Mm-Cpn; purified Mm-Cpn ATPase, ADP Transcreener TR-FRET; Potency, µM (series often up to 76.9 µM), without a hit: at the top dose activity, negative = inhibition, most hits filed as inhibitors; actives 0.031% (n = 330,000); AID 504842; also: potency is read from the fitted curve at half-maximal effect; % is scaled to controls: 0 for no effect and ±100 for the full control effect; nearly all actives have a fitted effect of over 80% in size
#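 Measured: ADP formation by purified Mm-CPN. Conditions: 25 nM protein, 10 uM ATP, Tris pH 7.4 with Mg2+, K+ and DTT, 37°C for 30 min. Detection: Transcreener HTRF after 30 min at room temperature.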
# CCT modulator: cytosolic chaperonin activity modulation; actives 0.3% (n = 360,000); AID 651819; purified chaperonin ATPase assay, HTRF ADP detection, 30 min; activity change, % (test concentration not listed), hits read low; in the data active = activity change below about -30%; also: % is scaled to controls: 0 for no effect and ±100 for the full control effect
#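 Enzyme 40 or 20 nM (batch-dependent) in Tris pH 7.4/KCl/MgCl2/DTT; cpd 76 uM single point; ATP 10 uM; 30 min 37 °C; Transcreener ADP HTRF detection, 30 min RT; ratio 665/615.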
# Active calls of the source: *; i = inactive; ? = inconclusive; · = not tested or not shown; ! = a repeat was not active; [ ] = remark or other dose. This is a sample that favours compounds with a hit; in the whole collection about 2.3% have one here. Unless noted, calls follow the shape of the dose curve; as a rule, active = well fitted curve in the direction sought with a large enough effect; inconclusive = small, poorly fitted or top-dose-only effect, or another doubt; inactive = no such curve, though single readings can be large; an effect the other way counts as inactive or inconclusive.
SMILES,aSyn yeast inh,FUS suppressor,TDP43 rescue,Abeta rescue,Mm-Cpn inhibitor,CCT modulator
Cc1ccc(F)cc1NC(=O)c1ccc(Cn2nc(N3CCN(c4ccccc4)CC3)ccc2=O)o1,·,?,25µM*,i,·,·
Cc1ccc2n1Cc1cnnn1-c1ccccc1-2,1%,i,10µM*,i,·,1
CN1Cc2ccccc2-n2nncc2C1,-2%,i,5%,i,·,1
COc1cccc(NC(=O)N2CCc3nc(Nc4ccc(C(C)C)cc4)ncc3C2)c1,30%,i,13µM*,?,·,-1
CCOc1ccc(C2CC(c3c(O)n(C)c(=O)n(C)c3=O)=NN2)cc1 (stereo not drawn),0%,?,0%,i,1%,-3
CCC(=Nc1ccc(OC)cc1OC)c1c(O)n(C2CCCCC2)c(=O)[nH]c1=O,-12%,?,16µM*,i,1%,0
O=c1[nH]c(=O)n(CCC2=CCCCC2)c(O)c1C=NCCCn1ccnc1,-5%,13µM*,-14%,i,1%,-2
COC(=O)C1=C(c2ccc3ccccc3c2)C[C@@H]2CC[C@H]1N2C(=O)N1CCCCC1,0%,?,20µM*,i,-2%,-1
COC(=O)C1=C(c2ccc(OC(F)(F)F)cc2)C[C@@H]2CC[C@H]1N2C(=O)N1CCC(O)CC1,9%,i,14%,i,4%,-2
Nc1ccc(-c2ccccc2)cc1,-2%,·,10%,i,·,-52*
C[C@]12CC[C@H](O)C[C@@H]1CC[C@@H]1[C@@H]2CC[C@]2(C)C(=O)CC[C@@H]12,?,i,14µM*,i,-1%,-1
O=C1/C(=C/c2cccc([N+](=O)[O-])c2)N2CCC1CC2,6%,i,-11%,i,5%,0
CN1CC[C@@]2(C)c3cc(OC(=O)Nc4ccccc4)ccc3N(C)[C@@H]12,3%,·,·,·,·,·
Nc1ccc2c3c(cccc13)-c1ccccc1-2,-13%,i,11µM*,i,·,-1
Cc1c(C(c2ccc(F)cc2)c2c(O)c3ccccc3oc2=O)c(=O)n(-c2ccccc2)n1C (stereo not drawn),4%,?,?,?,-2%,1
O=C(CN1CCN(S(=O)(=O)c2cc(Br)ccc2Br)CC1)NCc1ccccc1Cl,20%,·,?,i,·,0
CCC(=O)CC(c1ccccc1)c1c(O)c2ccccc2sc1=O (stereo not drawn),-17%,i,25µM*,i,-4%,1
Cc1ccc2nc(-c3ccncc3)cc(C(=O)N3CCC4(CC3)OCCO4)c2c1,0%,i,1%,i,2%,-6
O=C(O)CCC(=O)NCCC1=c2ccccc2=N/C1=C\c1c(O)n(Cc2ccc(F)cc2)c(=S)[nH]c1=O,-6%,20µM*,-2%,i,-3%,1
COc1ccc(-c2nc3ccccc3c(=O)n2-c2ccc(OC)cc2)cc1,-27%,i,21%,i,-3%,-5
O=c1c2ccccc2nc(-c2ccc([N+](=O)[O-])cc2)n1-c1ccccc1,-1%,i,0%,i,-6%,0
CCCCCNC(=O)C(c1ccncc1)n1c(=O)c(-c2cc3ccccc3[nH]2)nc2ccccc21 (stereo not drawn),11%,i,?,?,·,·
Cc1cc2oc(=O)cc(-c3ccccc3)c2c(C)c1-c1ccc(CO)cc1,-15%,i,35µM*,i,4%,0
COc1ccc2c(c1OC)CN(C)CCc1cc3c(cc1C(=O)C2)OCO3,1%,i,?,i,1%,-3
Cc1ccc(-c2cc(C(F)F)n3ncc(C(=O)N4CCc5ccccc5C4)c3n2)cc1,-2%,i,16µM*,i,0%,-1
SMILES,aSyn yeast inh,FUS suppressor,TDP43 rescue,Abeta rescue,Mm-Cpn inhibitor,CCT modulator
COc1ccc(-n2c(SCCN(C)C)nc3ccccc3c2=O)cc1,2%,i,12%,i,3%,-113*
O=c1[nH]c(=S)n(CCC2=CCCCC2)c(O)c1C=NCCCn1ccnc1,3%,i,-13%,i,-2%,-2
O=C1/C(=C/c2cc([N+](=O)[O-])ccc2Cl)N2CCC1CC2,4%,i,18µM*,i,-1%,1
O=C(c1ccco1)c1cn(Cc2ccc(Cl)cc2)c2ccccc12,14%,i,13µM*,?,-5%,1
O=C(c1ccc2c(c1)N(Cc1ccc(F)cc1Cl)C(=O)c1ccccc1S2)N1CCC2(CC1)OCCO2,·,i,18µM*,i,·,·
CCOC(=O)[C@]12Cc3cc(Cl)ccc3[C@H]1N(C)C(=O)c1cc(OC)ccc12,9%,i,22µM*,i,·,-2
Cc1ccccc1C(=O)Nc1cc(-c2ccc(Cl)cc2)nn1-c1ccccc1,·,i,?,i,·,·
CN(C)c1c([N+](=O)[O-])cc(N2C(=O)C=CC2=O)cc1[N+](=O)[O-],-79%,i,-91%,i,·,0
Cc1ccc(C(=O)Cn2c(-c3ccccc3)noc2=O)cc1,10%,i,?,i,-16%,1
C=CCn1c(O)c(C(CC)=NCCC2=CCCCC2)c(=O)[nH]c1=O,·,i,18µM*,i,-2%,1
[Hg+][c]1ccccc1,-79%,·,·,·,·,·
CCOc1ccc(NS(=O)(=O)c2ccc(Cl)c(N=Nc3c(O)[nH]c(=S)[nH]c3=O)c2)cc1Br,?,i,4%,i,·,0
COc1ccc(C(c2c(O)c3ccccc3oc2=O)c2c(C)n(C)n(-c3ccccc3)c2=O)cc1 (stereo not drawn),-1%,i,22µM*!,i,-2%,0
